Reference: PubChem BioAssay AID1259418 (Broad Institute, 2018)
Screen size: about 3,400 compounds; about 840 (25%) were called active. Inconclusive results (about 11%) are left out. These entries were drawn from the full list. Measured potencies and affinities stand elsewhere. A number with no mark means an inactive call.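 Rule for the calls: active = fitted half-maximal concentration of signal decrease at or below twice the sample's top tested concentration; inconclusive = flat curve between -70 and -30 percent, or poor fit; inactive = flat within 30 percent, signal rise, or potency above limit.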

Test: T. gondii growth inhibition with IFN-gamma, dose response, cell-based, ME49Luc, HeLa, luciferase, 72 h (AID 1259418)
Conditions: T. gondii ME49Luc in IFN-y HeLa, active compounds read low, -100% = high-dose IFN-γ control wells; at 19.5 µM unless noted

SMILES	max activity
COc1ccc(CC(=O)N2CCC3(CC2)Nc2cc(F)ccc2-n2cccc23)cc1OC	6.12% [at 2.6 µM]
COc1ccc(-c2nc3c(s2)CN(S(=O)(=O)c2ccc(C(C)C)cc2)CC3)cc1	10.1% [at 0.16 µM]
CCCN1CCc2nc(SCc3nc(-c4ccc(OCC)c(OC)c4)oc3C)[nH]c(=O)c2C1	28.6% [at 0.16 µM]
Cc1ccc(-c2coc(-c3ccc(NC(=O)Nc4ccc(F)cc4)cc3)n2)cc1	8.43% [at 10 µM]
Cc1c(-c2n[nH]c(=S)n2-c2ccccc2)sc2nc3n(c(=O)c12)CCC3	-9.68% [at 0.16 µM]
CCc1cccc(NC(=O)COc2nc(CC)nc3ccccc23)c1	-10.7% [at 10 µM]
Cn1cccc1C(=O)Nc1ccc2c(c1)CCC(=O)N2	85.5%
Cc1nc(OCC(=O)NCc2ccccc2)c2ccccc2n1	19.6% [at 0.16 µM]
Cn1c(=O)c(C(=O)Nc2ccccc2)cc2cccnc21	14.2% [at 2.6 µM]
CCc1nc(OCC(=O)Nc2ccccc2Cl)c2ccccc2n1	-7.29% [at 1.35 µM]
Cc1nc(C)c(C(=O)N2CCCC2c2nc(-c3ccc(F)cc3F)no2)s1 (stereo unspecified)	25.6% [at 10 µM]
CCc1nc(OCC(=O)Nc2c(C)cc(C)cc2C)c2ccccc2n1	7.02% [at 2.6 µM]
CN1C(=O)c2cc(NC(=O)Cc3cccs3)ccc2OC[C@H]2O[C@@H](CC(=O)NCc3ccc(-c4ccccc4)cc3)CC[C@@H]21	-7.79% [at 1.2 µM]
Cc1ccc(CNC(=O)Nc2ccc(-c3nc(-c4ccccc4)co3)cc2)cc1	90.3% [at 10 µM]
Cc1oc(-c2ccccc2)nc1Cn1nnc(-c2nc(-c3ccccc3Br)no2)c1C	-8.57% [at 0.35 µM]
CC(=O)O[C@H]1C[C@@H](OC(C)=O)C(C)(C)C2C[C@@H](OC(C)=O)[C@@]3(C)C4=CC(=O)O[C@@H](c5ccoc5)[C@]4(C)CCC3[C@]21C (stereo partly specified)	-9.83% [at 5 µM]
Cc1ccc(CNC(=O)Nc2ccc(-c3nc(-c4ccc(C)cc4C)co3)cc2)cc1	14.7% [at 0.16 µM]
CCCCC(=O)Nc1ccc(-c2nc(-c3cc(C)ccc3C)co2)cc1	-7.17% [at 5 µM]
O=C1CNC[C@@H]2[C@H](c3ccc(C#Cc4cccnc4)cc3)[C@H](CO)N12	36.8%
O=C1CNC[C@@H]2[C@H](c3ccc(C#Cc4cccnc4)cc3)[C@@H](CO)N12	42.6%
N#Cc1ccc(-c2ccc([C@H]3[C@@H](CO)N4C(=O)CNC[C@@H]34)cc2)cc1	52.5%
O=C1CC2C(CCN2Cc2ccc(F)cc2)N1CCN1CCOCC1 (stereo unspecified)	15.6% [at 10 µM]
Cc1ccc(-c2coc(-c3ccc(NC(=O)c4sccc4C)cc3)n2)c(C)c1	14.5%
COC[C@H](N)C(=O)N1CCC(Cc2nnc(SC)n2C)CC1	32.3%
Cc1nc(Cn2cnc(-c3nc(C(=O)NCc4cc(F)cc(F)c4)c4ccccn34)c2)cs1	-10.1%
Cc1ccc(C)c(-c2coc(-c3ccc(NC(=O)Nc4cccc(F)c4)cc3)n2)c1	9.94% [at 2.6 µM]

SMILES	max activity
CC(C)Oc1ccc(NC(=O)c2nc3c(n2C(C)C)CCN(C(=O)c2ccccc2)C3)cc1	-6.92% [at 2.6 µM]
Cc1ccc(-c2nc(Cn3nnc(-c4nc(-c5cccc(C(F)(F)F)c5)no4)c3C)c(C)o2)cc1	13.1%
CCOC(=O)CSC1=Nc2ccccc2C2=NC(CC(=O)NCc3ccccc3OC)C(=O)N12 (stereo unspecified)	-7.6% [at 0.68 µM]
Cc1cccc(-c2nc(Cn3nnc(-c4nc(-c5cccnc5)no4)c3C)c(C)o2)c1	-5.69% [at 2.6 µM]
O=C(Nc1ccc(-c2nc(-c3ccccc3)co2)cc1)c1ccc(Cl)cc1	21.8% [at 5 µM]
Cc1ccc(-c2coc(-c3ccc(NC(=O)c4cccc(F)c4)cc3)n2)cc1	42.3%
O=C(Nc1ccc(-c2nc(-c3ccccc3)co2)cc1)c1ccccc1	74.5%
O=C(Nc1ccc(-c2nc(-c3ccccc3)co2)cc1)c1ccc(F)cc1	21.2% [at 1.35 µM]
COc1ccc(-c2nc(Cn3nnc(-c4nc(-c5cccc(Cl)c5)no4)c3C)c(C)o2)cc1	-6.44% [at 0.35 µM]
Cc1nc(CCNC(=O)C2CCN(S(=O)(=O)c3cc(F)ccc3F)CC2)cs1	21.6% [at 2.6 µM]
Cc1ccc(C(=O)Nc2c(C(=O)N3CCN(c4ccccn4)CC3)[nH]c3ccccc23)cc1	-27.2%
O=C(Cc1cccc(F)c1)Nc1ccc(-c2nc(-c3ccccc3)co2)cc1	16.9% [at 2.6 µM]
Cc1ccc(-c2nc(Cn3nnc(-c4nc(-c5ccc(F)cc5)no4)c3C)c(C)o2)cc1	22%
CCCC(=O)Nc1ccc(-c2nc(-c3cc(C)ccc3C)co2)cc1	-11.6% [at 1.35 µM]
COCC12CCCOC1CCN(S(=O)(=O)c1cn(C)cn1)C2 (stereo unspecified)	18.3%
COC[C@@H]1CCC[C@]12CN(S(=O)(=O)c1cccs1)CCO2	-9.83% [at 0.6 µM]
CCSc1ccc(-c2sc(-c3ccc(F)cc3)nc2C)nn1	31.6%
Cc1ccc(C(=O)Nc2c(C(=O)NCc3ccccn3)[nH]c3ccccc23)cc1	-2.99% [at 0.35 µM]
Cc1ccc(C(=O)Nc2c(C(=O)NCc3cccnc3)[nH]c3ccc(C)cc23)cc1	54.9% [at 2.6 µM]
Cc1cccc(C(=O)Nc2c(C(=O)NCc3ccccn3)[nH]c3ccc(C)cc23)c1	14.8% [at 10 µM]
O=C(Nc1c(C(=O)NCc2ccccn2)[nH]c2ccccc12)c1ccc(Cl)cc1	9.23% [at 1.35 µM]
Cc1cccc(C(=O)Nc2c(C(=O)NCc3cccnc3)[nH]c3ccc(C)cc23)c1	28.1% [at 5 µM]
Cc1ccc2[nH]c(C(=O)NCc3cccnc3)c(NC(=O)c3ccc(Cl)cc3)c2c1	-12% [at 10 µM]
Cc1ccc2[nH]c(C(=O)NCc3ccccn3)c(NC(=O)c3ccc(Cl)cc3)c2c1	27.1% [at 0.35 µM]
Cc1ccc2[nH]c(C(=O)N3CCN(c4ccccn4)CC3)c(NC(=O)c3ccc(F)cc3)c2c1	-13.6%
